Where “and” joins values, the source holds several entries; their conditions need not be identical. Identical values can stand only once. Compounds without any hit were thinned out: in the full panel of roughly 83,000, 20% have a hit.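 How to read the values: 0–100, growth inhibition (40 = 60% inhibited); 0, no net growth; -100 to 0, cell death (-40 = 40% of starting cells died; -100 = all dead).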 Unmarked numbers belong to inactive results. Calls of active or inactive are those of the source. Rule for the calls: active = growth percent below 10; inactive = the rest.
What follows are compounds tested on HL-60(TB) leukemia (assay: NCI-60 one-dose screen, 48 h (100 = growth as untreated, 0 = no growth, -100 = all killed)). Settings: 10 µM unless noted.
O=S(=O)(Nc1ccc(Cl)cc1Cl)c1ccc(-c2cnc(C3CC3)o2)cc1 was tested, and the growth was -0.119% (active). Compound O=S(=O)(NCCNc1cc(-c2cn(-c3ccccc3)nc2-c2cccc(O)c2)ccn1)c1cccc(F)c1 has a growth of 27.4%. With COc1cc(-c2cc3ncccc3c3[nH]c(=O)c4cccnc4c23)cc(OC)c1OC the growth was -7.16% (active). Work on CC1CCC(=O)N1c1ccc(N)cc1 (centres undefined) yielded a growth of 104%. For CC(C)(C)c1ccc(O)c(CNC2CCCCC2)c1, the growth was 74.8% and 77.1%. Compound COC(=O)C1(O)NC(=C(C#N)C#N)C(C#N)=C1C(=O)c1ccc(OC)c(OC)c1 (centres undefined) has a growth of 79%. O=C1C=C(C(O)c2ccc(O)cc2)C(=O)c2ccccc21 (centres undefined) was tested, and the growth was 98.4%. With O=C1c2cc(Cl)ccc2S(=O)(=O)c2c(NCCCNCCO)nc3ccccc3c21 the growth was -27% (active). Cc1c(C(=O)N[C@@H](Cc2ccccc2)C(=O)C(=O)NCCc2ccccc2)[nH]c2ccccc2c1=O was tested, and the growth was 98%. CS(=O)(=O)Nc1ccc([N+](=O)[O-])cc1Oc1ccccc1 was tested, and the growth was 92.9%. CCCOCC(O)CNCCN (centres undefined) was tested, and the growth was 99.8%. O=C(/C=C/C=C/c1ccc2c(c1)OCO2)N1CCCCC1 was tested, and the growth was 100% and 93.4%. COc1ccc(-c2cc(-c3ccc(Cl)cc3)c(C#N)c(=O)n2CCCCC(=O)Nc2ccccc2N)cc1 was tested, and the growth was 3.34% (active). In the case of C[n+]1ccc(Nc2ccc(NC(=O)c3ccc(Nc4cc[n+](C)c5ccc(N)cc45)cc3)cc2)cc1, the growth is reported as 82.3%. In the case of CN1CCN(Cc2occc(=O)c2O)CCN(C)CCN(Cc2occc(=O)c2O)CC1, the growth is reported as 98.8% and 48.1%. Compound Cc1cc2c(C(C)C)c(O)c(O)c(C=NCCCCCCC(=O)O)c2c(O)c1-c1c(C)cc2c(C(C)C)c(O)c(O)c(C=NCCCCCCC(=O)O)c2c1O has a growth of 28.9%. Work on O=C(Nc1ccc(Nc2ccncc2)cc1)c1ccc(Nc2ccnc3ccc([N+](=O)[O-])cc23)cc1[N+](=O)[O-] yielded a growth of 88.8%. O=S(=O)(Nc1ccccc1)c1ccc(C2CC3(Cl)C(Cl)=C(Cl)C2(Cl)C3(Cl)Cl)cc1 (centres undefined) was tested, and the growth was 13%. For O=C(CCc1nnc(Cn2cnc3nc[nH]c3c2=O)o1)c1nc2ncccc2[nH]1, the growth was 99.9%. With OCCN(CCO)c1ccc2ccccc2c1 the growth was 87.9%. For N#C/C(=C/c1ccc([N+](=O)[O-])cc1)n1nnc2cc(F)c(F)cc21, the growth was 62.7%. CCC1=C[C@]2(C3CC(=O)N(c4ccccc4)C3=O)CC(C(C)(C)C)C[C@@H]2[C@@H]2C(=O)N(c3ccccc3)C(=O)[C@H]12 (some centres undefined) showed a growth of 84.1%. COc1ccc(C2C3=C(COC3=O)N(CCO)c3cc4c(cc32)OCCO4)cc1 (centres undefined) showed a growth of 82.1%. For CSc1n(Cc2ccc3ccccc3c2)c(C)c[n+]1Cc1ccc2ccccc2c1, the growth was -45% (active). COC(=O)/C=C1/SC(=Nc2ccc(C)cc2)N(CCc2c[nH]c3ccc(O)cc23)C1=O was tested, and the growth was 49.3%. In the case of Clc1ccc(-c2nnc(COc3ccc(C4=NNC(c5ccco5)C4)cc3)o2)cc1 (centres undefined), the growth is reported as 79.6%. For Clc1ccc(-c2ccc(CNCC3CCNCC3)o2)c(-c2ccccc2)c1, the growth was -62.3% (active). For COc1cc(OC)cc(-c2ccc(-c3ccc(C(=N)N)cn3)o2)c1, the growth was -65.7% (active). With O=C(O)c1cccc(Br)c1 the growth was 104% and 98.8%. CCCCNCCC(O)c1cc2ccc(C(F)(F)F)cc2c2cc(C(F)(F)F)ccc12 (centres undefined) was tested, and the growth was -62.1% (active). With CC(=O)Nc1ccc(CC[C@H]2CCC/C=C/[C@@H]3C[C@H](O)C[C@H]3[C@H](O)/C=C/C(=O)O2)cc1 the growth was -9.6% (active). In the case of COc1cc(-c2cc(/C=C3\CCCCC3=O)[nH]n2)cc(OC)c1OC, the growth is reported as 97.9%. O=C(NNc1ccccc1)c1ccccc1 was tested, and the growth was 7.78% (active) and -1.5% (active). For O=C(CCCCCCN1CC(=O)N2[C@H](c3cc(Br)cs3)c3[nH]c4ccccc4c3C[C@H]2C1=O)NO, the growth was 4.98% (active). COc1ccc(-c2[nH]ncc2Nc2cc(OC)c(OC)c(OC)c2)cc1 was tested, and the growth was 31.6%. With O=C(c1nn(-c2ccccc2)c2c1CC(NCc1ccc(F)cc1)CC2)N1CCCCC1 (centres undefined) the growth was 86.6%. CCc1c(C(=O)N[C@@H]2c3cc(Cl)ccc3CC[C@@H]2O)[nH]c(C)c1C(C)=O showed a growth of 103%. In the case of O=C(Nc1cccc(C2=NCCN2)c1)c1ccc(OCCCOc2ccc(C(=O)Nc3cccc(C4=NCCN4)c3)cc2)cc1, the growth is reported as -27.3% (active). In the case of CCN1C(=O)/C(=c2\sc3n(c2=O)C2C(NN=3)N(CC)C(=S)N2CC)c2ccccc21 (centres undefined), the growth is reported as 87.4%.

— PubChem BioAssay (NCI)
